PubChem BioAssay (NCATS)
“And” between values parts separate entries of the source, which are not always exact repeats. Equal values may be shown once. Results filed as inconclusive are left out. The source made the active and inactive calls. Unless noted, the call rests on the fitted dose curve; in most records, active means well fitted curve in the direction sought with a large enough effect; inconclusive means small, poorly fitted or top-dose-only effect, or another doubt; inactive means no such curve, though single readings can be large; an effect the other way counts as inactive or inconclusive.

Key:
[1] = Cell Viability - MRC5 (AID 434; calls by dose curve;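 further: potency means the concentration at half of the fitted maximal effect; cells exposed to compound for 40 hours at 37 °C; potency reflects cytotoxicity seen as loss of intracellular ATP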); conditions: MRC5 lung fibroblast viability, qHTS
Procedure, shortened: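 MRC5 normal human lung fibroblasts (1500/well) were treated with compounds for 40 hr at 37 °C in complete medium, and viable cells were measured as intracellular ATP by CellTiter-Glo luminescence. AC50 came from Hill fits, normalized to DMSO and 100 uM tamoxifen.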

[2] = Cellular Toxicity (caspase-3) N2a (AID 665); conditions: N2a cells, luminescence, normalized: DMSO 0%, 10 µM staurosporine 100%; at 92.2 µM (top of the series);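 further: compound exposure lasted 16 h at 37 °C before readout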
Procedure, shortened: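 Mouse N2a neuroblastoma cells, 1500 per well, treated 16 h at 37 °C in complete medium; caspase-3/7 activity by Caspase-Glo luminescence after 1 h. Normalized to DMSO and 10 uM staurosporine; AC50 from Hill fits.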

[3] = MultiTox-Fluor Cytotoxicity Assay - LYMP1-002 - Live Cells (AID 955); conditions: LYMP1-002 lymphoblastoid live-cell protease fluorescence viability; series mostly up to 46.1 µM;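 further: cells exposed to compound for 16 hours; on the % scale 0 is the no-effect control and ±100 the full control effect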
Procedure, shortened: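 Human lymphoblastoid LYMP1-002 cells, 2500/well, treated 16 h at 37 C in complete medium. Live-cell protease activity via GF-AFC fluorescence (Ex/Em 405/510) after 60 min reagent incubation; AC50 from Hill fits.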

[4] = Cell Viability - LYMP2-005 (AID 967); conditions: LYMP2-005 lymphoblastoid cell viability; series mostly up to 92.2 µM;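 further: plate controls were DMSO only for no effect and 92 µM tetraoctylammonium bromide control for full effect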
Procedure, shortened: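 Acute cytotoxicity is scored as a concentration-dependent drop in intracellular ATP in human lymphoblastoid LYMP2-005 cells after 24 h compound treatment. ATP is quantified by luciferase luminescence, and AC50 is derived by Hill-equation modelling.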

[5] = Cell Viability - LYMP2-011 (AID 969); conditions: LYMP2-011 lymphoblastoid cells viability; series mostly up to 92.2 µM;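 further: 0% = DMSO only and full inhibition = 92 µM tetraoctylammonium bromide; nearly all actives have a fitted effect of over 60% in size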
Procedure, shortened: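 2500 cells/well in complete medium, compound-treated 24 h at 37 C. Viability read as intracellular ATP by CellTiter-Glo luminescence after 30 min at room temperature. AC50 from Hill fits of qHTS concentration-response data.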

[6] = Cell Viability - LYMP2-013 (AID 970); conditions: LYMP2-013 lymphoblastoid cells viability; series mostly up to 92.2 µM;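 further: 0% = DMSO only and full inhibition = tetraoctylammonium bromide control; nearly all actives have a fitted effect of over 55% in size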
Procedure, shortened: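 Human lymphoblastoid LYMP2-013 cells, 2500/well, treated 24 h at 37 C in complete medium; viability as intracellular ATP by CellTiter-Glo luminescence after 30 min. AC50 from Hill fits of qHTS concentration-response.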

[7] = Cell Viability - LYMP2-015 (AID 971); conditions: LYMP2-015 lymphoblastoid cell viability; series mostly up to 92.2 µM;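 further: 0% = DMSO only and full effect = 92 µM tetraoctylammonium bromide; nearly all actives have a fitted effect of over 55% in size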
Procedure, shortened: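 LYMP2-015 human lymphoblastoid cells (2500/well) in complete medium, compound-treated 24 h at 37 C; viability read as cellular ATP by CellTiter-Glo luminescence after 30 min at room temperature. AC50 from Hill-equation fits of qHTS concentration-response data.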

[8] = Cell Viability - LYMP2-019 (AID 973); conditions: LYMP2-019 lymphoblastoid cell line viability; series mostly up to 92.2 µM;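 further: 0% = DMSO alone and full effect = 92 µM tetraoctylammonium bromide; nearly all actives have a fitted effect of over 55% in size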
Procedure, shortened: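 Human lymphoblastoid LYMP2-019 cells (2500/well) preincubated 5 h at 37 C, then treated 24 h at 37 C in complete medium. Viability by CellTiter-Glo ATP luminescence after 30 min at room temperature; AC50 from Hill fits.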

[9] = Cell Viability - LYMP2-006 (AID 978); conditions: LYMP2-006 lymphoblastoid cell viability, qHTS; series mostly up to 92.2 µM; further: on the % scale 0 is the no-effect control and ±100 the full control effect; nearly all actives have a fitted effect of over 60% in size
Procedure, shortened: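 Cells are seeded at 2500 per well and rested 5 hr at 37 C. Compounds are added across a concentration series for 24 hr at 37 C, after which ATP is quantified by luciferase luminescence.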

[10] = molecular target: Peroxisome proliferator-activated receptor delta (Homo sapiens) (UniProt Q03181); assay: qHTS assay for small molecule agonists of peroxisome proliferator-activated receptor delta signaling (AID 588534; calls by dose curve;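 further: 0% = DMSO basal wells and 100% = positive control agonist at 10 µM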); conditions: HEK293T PPARdelta-UAS-bla, beta-lactamase ratio, 18 h; series mostly up to 76.7 µM
Sequence of Peroxisome proliferator-activated receptor delta (Homo sapiens) (Q03181 whole entry, looked up): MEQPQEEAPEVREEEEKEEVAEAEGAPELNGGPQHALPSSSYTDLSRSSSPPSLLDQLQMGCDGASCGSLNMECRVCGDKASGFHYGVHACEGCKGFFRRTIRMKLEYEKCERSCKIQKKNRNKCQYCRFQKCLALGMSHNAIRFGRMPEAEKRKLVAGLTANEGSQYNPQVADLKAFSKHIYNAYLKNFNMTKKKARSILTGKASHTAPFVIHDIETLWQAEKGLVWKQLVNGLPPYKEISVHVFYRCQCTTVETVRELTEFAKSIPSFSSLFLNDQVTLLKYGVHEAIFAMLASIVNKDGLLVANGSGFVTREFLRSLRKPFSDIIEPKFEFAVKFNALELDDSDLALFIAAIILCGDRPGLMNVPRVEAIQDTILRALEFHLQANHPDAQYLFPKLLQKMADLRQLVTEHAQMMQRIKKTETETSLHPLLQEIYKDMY
Procedure, shortened: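 Cells carrying a PPAR-delta beta-lactamase reporter were treated with compounds for 18 h at 37 °C in agonist mode. CCF4 fluorescence was read after 2 h; EC50 and efficacy from Hill fits.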

[11] = qHTS assay for small molecule antagonists of peroxisome proliferator-activated receptor delta signaling (AID 588535; active means well fitted inhibition curve with a large enough effect in the signal ratio, with a control signal flat, not every such curve was filed as active; the % refers to the signal ratio;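 on max response: cells co-treated with a PPAR-delta agonist as stimulator during compound exposure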); conditions: HEK293T PPARd-UAS-bla, beta-lactamase FRET ratio, 18 h; 460 nm channel
Procedure, shortened: (§1)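 Reporter: UAS-bla under PPAR-delta response element, HEK293T host. Medium: 2% charcoal/dextran FBS. Dosing: titration, 18 hrs, 37 C. Detection: CCF4, 2 hrs RT, 405 ex/460 and 530 em.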

[12] = molecular target: Peroxisome proliferator-activated receptor delta (Homo sapiens) (UniProt Q03181); assay: as above; conditions: HEK293T PPARd-UAS-bla, beta-lactamase FRET ratio, 18 h; series mostly up to 76.7 µM
Procedure, shortened: as §1

[13] = qHTS assay for environmental chemicals that activate the Aryl hydrocarbon Receptor (AhR) signaling pathway (AID 651777); conditions: 1A2-DRE human hepatoma cells, luciferase, 24 h; activation: stronger effect = higher value; further: % of control where 0% means no effect; nearly all actives have a fitted effect of over 15% in size
Procedure, shortened: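 Human hepatoma 1A2-DRE cells, stably carrying a dioxin response element and CYP1A2 promoter driving luciferase, were exposed to compounds for 24 hr at 37 C and 5% CO2. Luciferase signal was then read after 30 min One-Glo at room temperature.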

[14] = Cell Viability - LYMP2-023 (AID 975); conditions: LYMP2-023 lymphoblastoid cell viability; series mostly up to 92.2 µM;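 further: cellular ATP measured by luciferase luminescence as viability proxy; plate controls were DMSO only for no effect and 92 µM tetraoctylammonium bromide control for full effect; nearly all actives have a fitted effect of over 55% in size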
Procedure, shortened: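 LYMP2-023 human lymphoblastoid cells, 2500/well, preincubated 5 hr at 37 C, then compound-treated 24 hr at 37 C in complete medium. CellTiter-Glo luminescence (ATP) after 30 min at room temperature; AC50 from Hill-equation fits; tetraoctylammonium bromide positive control.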

[15] = Cell Viability - LYMP1-002 - Assay at 40 hr (AID 994); conditions: LYMP1-002 lymphoblastoid cell viability; series mostly up to 92.2 µM;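 further: 0% = DMSO only and full inhibition = 92 µM tetraoctylammonium bromide; nearly all actives have a fitted effect of over 60% in size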
Procedure, shortened: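 LYMP1-002 human lymphoblastoid cells (2500/well, complete medium) were treated with compounds for 40 hr at 37 C. Intracellular ATP was measured by CellTiter-Glo luminescence, and AC50 values came from Hill-equation fits of concentration-response data; tetraoctylammonium bromide was the positive control.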

[16] = molecular target: Peroxisome proliferator-activated receptor gamma (Homo sapiens) (UniProt P37231); assay: qHTS assay for small molecule antagonists of peroxisome proliferator-activated receptor gamma signaling (AID 588537; active means well fitted inhibition curve with a large enough effect in the signal ratio, with a control signal flat, not every such curve was filed as active; the % refers to the signal ratio;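 further: reporter cells co-stimulated with 50 nM rosiglitazone agonist during compound treatment; % of control where 0% means no effect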); conditions: HEK293 PPARg-UAS-bla, beta-lactamase ratio, antagonist mode; series mostly up to 76.8 µM
Sequence of Peroxisome proliferator-activated receptor gamma (Homo sapiens) (P37231 whole entry, looked up): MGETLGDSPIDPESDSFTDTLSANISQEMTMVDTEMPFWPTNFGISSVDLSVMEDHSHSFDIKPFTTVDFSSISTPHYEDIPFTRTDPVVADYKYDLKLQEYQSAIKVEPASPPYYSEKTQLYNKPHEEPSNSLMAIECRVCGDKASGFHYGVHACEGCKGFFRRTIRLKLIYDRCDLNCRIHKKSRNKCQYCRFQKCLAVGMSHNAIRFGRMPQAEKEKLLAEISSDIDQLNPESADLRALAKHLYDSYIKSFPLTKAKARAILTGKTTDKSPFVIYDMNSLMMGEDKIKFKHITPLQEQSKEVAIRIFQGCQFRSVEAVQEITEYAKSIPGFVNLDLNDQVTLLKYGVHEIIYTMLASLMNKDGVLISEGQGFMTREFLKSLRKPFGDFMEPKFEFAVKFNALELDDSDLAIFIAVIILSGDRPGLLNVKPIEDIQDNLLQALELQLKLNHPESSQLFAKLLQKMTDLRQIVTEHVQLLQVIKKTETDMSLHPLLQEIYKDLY
Procedure, shortened: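 We seeded GeneBLAzer HEK293 reporter cells at 3000 per well, allowed 6-6.5 h attachment at 37 C, then co-treated with test compound titrations and 50 nM rosiglitazone overnight (16 h). Inhibition was quantified from 460/530 nm emission ratios.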

[17] = molecular target: Thyroid hormone receptor beta (Homo sapiens) (UniProt P10828); assay: qHTS assay for small molecule agonists of thyroid hormone receptor beta signaling (AID 588545; calls by dose curve); conditions: TR-UAS-bla GripTite HEK 293, beta-lactamase ratio, agonist mode, 18 h, percent of T3 response, DMSO as zero; series mostly up to 76.7 µM
Sequence of Thyroid hormone receptor beta (Homo sapiens) (P10828 whole entry, looked up): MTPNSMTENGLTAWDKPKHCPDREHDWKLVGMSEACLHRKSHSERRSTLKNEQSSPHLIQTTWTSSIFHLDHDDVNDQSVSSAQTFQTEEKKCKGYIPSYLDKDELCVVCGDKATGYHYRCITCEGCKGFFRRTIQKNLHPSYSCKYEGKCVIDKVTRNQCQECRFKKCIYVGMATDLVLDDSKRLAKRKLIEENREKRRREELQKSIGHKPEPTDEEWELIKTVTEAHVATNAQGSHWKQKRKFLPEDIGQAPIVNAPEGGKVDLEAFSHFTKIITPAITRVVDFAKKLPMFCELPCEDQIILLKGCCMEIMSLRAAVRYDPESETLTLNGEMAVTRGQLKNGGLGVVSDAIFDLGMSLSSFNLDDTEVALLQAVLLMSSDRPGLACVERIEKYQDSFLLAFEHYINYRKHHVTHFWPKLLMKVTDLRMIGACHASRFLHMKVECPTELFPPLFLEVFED
Procedure, shortened: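 In this cell-based screen, titrated compounds act on HEK 293 cells held in medium with 2% charcoal/dextran FBS, NEAA and pyruvate for 18 hrs at 37 C. Responses are expressed relative to T3 (10 nM) as 100% and basal DMSO as 0%.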

[18] = molecular target: Voltage-gated inwardly rectifying potassium channel KCNH2 (Homo sapiens) (UniProt Q12809); assay: qHTS Assay for Small Molecule Inhibitors of the Human hERG Channel Activity (AID 588834); conditions: U2OS BacMam hERG, FluxOR thallium flux fluorescence; series mostly up to 92.2 µM;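 further: lower thallium flux fluorescence means stronger hERG block; nearly all actives have a fitted effect of over 50% in size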; further: potency means the concentration at half of the fitted maximal effect
Sequence of Voltage-gated inwardly rectifying potassium channel KCNH2 (Homo sapiens) (Q12809 whole entry, looked up): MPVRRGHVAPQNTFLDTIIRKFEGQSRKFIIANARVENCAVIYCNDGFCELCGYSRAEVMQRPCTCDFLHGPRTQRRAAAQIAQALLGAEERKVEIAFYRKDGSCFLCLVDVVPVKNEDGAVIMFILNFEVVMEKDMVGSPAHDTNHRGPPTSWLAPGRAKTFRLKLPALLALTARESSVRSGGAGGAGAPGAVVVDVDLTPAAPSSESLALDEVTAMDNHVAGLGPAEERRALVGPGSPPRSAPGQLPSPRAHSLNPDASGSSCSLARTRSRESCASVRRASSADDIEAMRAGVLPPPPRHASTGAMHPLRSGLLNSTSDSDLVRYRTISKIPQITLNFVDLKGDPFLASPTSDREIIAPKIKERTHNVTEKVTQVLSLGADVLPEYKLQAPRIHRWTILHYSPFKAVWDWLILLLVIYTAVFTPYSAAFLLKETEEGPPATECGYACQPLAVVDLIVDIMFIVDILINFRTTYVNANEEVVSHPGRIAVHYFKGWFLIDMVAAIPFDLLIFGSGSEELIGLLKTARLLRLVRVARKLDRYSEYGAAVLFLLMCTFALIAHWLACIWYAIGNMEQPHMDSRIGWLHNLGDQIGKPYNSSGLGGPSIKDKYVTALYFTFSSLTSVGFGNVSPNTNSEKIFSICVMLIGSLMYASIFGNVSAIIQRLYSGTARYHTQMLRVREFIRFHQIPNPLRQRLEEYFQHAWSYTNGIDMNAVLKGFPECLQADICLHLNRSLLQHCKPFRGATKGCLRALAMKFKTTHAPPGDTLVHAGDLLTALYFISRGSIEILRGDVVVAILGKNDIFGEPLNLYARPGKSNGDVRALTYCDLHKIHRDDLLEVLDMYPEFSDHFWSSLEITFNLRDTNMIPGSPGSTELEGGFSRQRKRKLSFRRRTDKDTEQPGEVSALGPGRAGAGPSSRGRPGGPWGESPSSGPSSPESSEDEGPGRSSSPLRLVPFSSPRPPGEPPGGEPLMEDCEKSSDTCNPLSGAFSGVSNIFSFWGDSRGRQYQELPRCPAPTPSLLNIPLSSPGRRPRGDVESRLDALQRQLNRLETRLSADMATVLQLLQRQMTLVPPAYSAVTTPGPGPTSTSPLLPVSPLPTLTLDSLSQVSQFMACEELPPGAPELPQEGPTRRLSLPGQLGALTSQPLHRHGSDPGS
Procedure, shortened: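 hERG-BacMam U2OS, 2000 cells/well; 0.7X FluxOR loading 1 hr RT dark; cpd ~10 min 37 °C; stim buffer; FDSS fluorescence 2 min @ 1 s; AC50 Hill fit.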

[19] = Cell Viability - SH-SY5Y (AID 544); conditions: SH-SY5Y neuroblastoma cell viability; viability change, negative = cytotoxic: at 92.2 µM (top of the series)
Procedure, shortened: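 SH-SY5Y human neuroblastoma cells (1500/well) incubated 5 h, then compound-treated 40 h at 37 °C in complete medium. Viability read as intracellular ATP by CellTiter-Glo luminescence after 20 min; AC50 from Hill-equation fits of qHTS concentration-response.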

[20] = Cellular Toxicity (caspase-3) Hek293 (AID 664); conditions: HEK293 caspase-3 activation, DMSO = 0%, 100 µM tamoxifen = 100%; series mostly up to 92.2 µM;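 further: cells exposed to compound for 16 h at 37 °C before readout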
Procedure, shortened: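 HEK293 cells in complete medium treated 16 h at 37 °C, then Caspase-Glo 3/7 luminescence read after 20 min at room temperature. Normalized to DMSO and 100 uM tamoxifen; AC50 from Hill fit of concentration-response.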

ClC(Cl)(Cl)c1ccccc1
inactive: Potency [1] > 92 µM | caspase-3 activation [2] -0.73% and -1.88% | outcome [3] | Potency [4] | Potency [5] | Potency [6] | Potency [7] | Potency [8] | Potency [9] | outcome [10] | Potency [12] | activation [13] -0.334% and -0.126%
32% and 10.5%: max response [11]

COc1ccc(C=O)cc1OC
inactive: Potency [1] > 92 µM | caspase-3 activation [2] -1.73% | Potency [4] | Potency [5] | Potency [6] | Potency [8] | Potency [14] | Potency [9] | Potency [15] | Potency [16] | outcome [17] | Potency [18]

O=[N+]([O-])c1ccc(Cl)c(Cl)c1
inactive: Potency [1] > 92 µM | Potency [19] | outcome [20] | Potency [4] | Potency [7] | Potency [15] | outcome [10] | Potency [16] | activation [13] 0.165%

CCN(CC)c1ccccc1
inactive: Potency [19] | outcome [20] | caspase-3 activation [2] -1.42% | Potency [4] | Potency [14] | Potency [9] | Potency [18] | activation [13] -0.415%

COc1ccc(N)cc1
35%: max response [11]
inactive: Potency [1] > 92 µM | Potency [19] | outcome [20] | caspase-3 activation [2] 1.03% and -0.467% | Potency [5] | Potency [8] | outcome [10] | Potency [12] | Potency [18] | activation [13] 1.03% and 6.89%

Cc1ccc([N+](=O)[O-])cc1C
inactive: outcome [20] | outcome [3] | Potency [6] | Potency [7] | Potency [8] | Potency [15] | outcome [10] | Potency [12] | Potency [16] | outcome [17] | Potency [18]
-1.38%: max response [11]

CCCC(=O)Cl
inactive: Potency [19] | outcome [20] | caspase-3 activation [2] 4.05% | Potency [4] | Potency [7] | Potency [9] | Potency [16] | Potency [18] | activation [13] -2.02%

ClC(Cl)=C(Cl)C(Cl)=C(Cl)Cl
-24.7% and -5.61%: max response [11]
inactive: outcome [20] | Potency [5] | Potency [6] | Potency [8] | Potency [9] | Potency [15] | outcome [10] | Potency [12] | outcome [17]

c1ccc(-c2ccccc2)cc1
inactive: caspase-3 activation [2] -1.9% | outcome [3] | Potency [4] | Potency [5] | Potency [6] | Potency [7] | Potency [8] | Potency [14] | Potency [9] | Potency [12] | Potency [16] | outcome [17] | activation [13] -0.623% and 2.83%
-1.97% and 13.4%: max response [11]
active: Potency [18] 44.7 µM

Clc1nc(Cl)nc(Nc2ccccc2Cl)n1
inactive: outcome [3] | Potency [6] | Potency [14] | Potency [9] | outcome [10] | Potency [16] | outcome [17] | activation [13] 3.35% and 3.56%

Clc1cccc(C(Cl)(Cl)Cl)n1
inactive: outcome [20] | caspase-3 activation [2] -0.536% | Potency [4] | Potency [5] | Potency [6] | Potency [7] | Potency [14] | Potency [9] | Potency [15] | Potency [16] | outcome [17] | Potency [18] | activation [13] -1.44% and -0.611%

CN=C=S
inactive: caspase-3 activation [2] 2.61% | outcome [3] | Potency [6] | Potency [8] | Potency [9] | Potency [15] | outcome [10] | Potency [12] | Potency [16] | outcome [17] | Potency [18] | activation [13] 0.215% and 0.204%
11.4%: max response [11]

CCC[CH2][Sn]([Cl])([Cl])[Cl]
31.1% and 8.78%: max response [11]
inactive: Potency [1] > 92 µM | Potency [19] | caspase-3 activation [2] 0.958% | outcome [3] | Potency [5] | Potency [14] | Potency [9] | Potency [15] | Potency [12] | Potency [16] | outcome [17] | Potency [18]

ClC(Cl)=C(Cl)Cl
inactive: Potency [1] > 92 µM | outcome [20] | caspase-3 activation [2] 0.443% and 1.4% | Potency [4] | Potency [5] | Potency [6] | Potency [7] | Potency [9] | Potency [15] | Potency [16] | Potency [18]

c1ccc(OP(Oc2ccccc2)Oc2ccccc2)cc1
inactive: Potency [19] | outcome [20] | caspase-3 activation [2] 0.755% | outcome [3] | Potency [5] | Potency [14] | Potency [9] | Potency [15] | Potency [16] | outcome [17] | activation [13] 0.234% and -1.88%

CCCCOCCOP(=O)(OCCOCCCC)OCCOCCCC
inactive: Potency [1] > 92 µM | Potency [19] | caspase-3 activation [2] -1.18% | outcome [3] | Potency [4] | Potency [5] | Potency [7] | Potency [8] | Potency [14] | Potency [12] | Potency [16] | outcome [17]
25%: max response [11]
